# Experimental data taken from PubChem BioAssay (EPA / NIEHS).
# Records with an inconclusive call do not appear. Active and inactive are the calls of the source. The calls were made as follows, unless noted: active = hit-call score of the fitted dose curve at least 0.9, where 1 is the maximum; inconclusive = response in the unintended direction; inactive = score below 0.9.
# Columns and labels:
# [1] = biological target: human Adenosine Transporter (Adot), SLC29A1 (gene 2030) (UniProt Q99808); experiment: NVS_TR_hAdoT: NovaScreen (NVS) Transporter Assay for human Adenosine Transporter (Adot) (AID 2283368)
# Procedure, shortened: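 Binding displacement on U937 extracted protein, read 1 h post-dose by filtration and scintillation counting. Primary duplicate test at 25 uM, then singleton concentration series with 50 uM top; DMSO baseline.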
# [2] = biological target: Peroxisome proliferator-activated receptor gamma (Homo sapiens) (UniProt P37231); experiment: NVS_NR_hPPARg: NovaScreen (NVS) Nuclear Receptor Binding Assay for human Peroxisome Proliferator-activated Receptor gamma (PPARg) (AID 2283370)
# Peroxisome proliferator-activated receptor gamma (Homo sapiens), sequence (P37231 whole entry, looked up): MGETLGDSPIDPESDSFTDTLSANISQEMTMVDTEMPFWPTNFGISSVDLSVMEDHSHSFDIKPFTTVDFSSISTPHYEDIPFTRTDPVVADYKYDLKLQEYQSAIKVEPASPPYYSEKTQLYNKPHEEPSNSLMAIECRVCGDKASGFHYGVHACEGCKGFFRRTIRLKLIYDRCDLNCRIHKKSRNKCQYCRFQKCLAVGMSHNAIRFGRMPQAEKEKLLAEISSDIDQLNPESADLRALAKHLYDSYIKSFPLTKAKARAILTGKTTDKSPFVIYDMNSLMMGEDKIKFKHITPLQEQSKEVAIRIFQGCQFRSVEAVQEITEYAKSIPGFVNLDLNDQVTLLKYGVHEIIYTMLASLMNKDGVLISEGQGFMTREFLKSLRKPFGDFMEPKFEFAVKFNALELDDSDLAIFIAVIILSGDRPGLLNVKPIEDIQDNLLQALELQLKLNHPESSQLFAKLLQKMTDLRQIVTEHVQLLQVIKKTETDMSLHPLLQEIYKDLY
# Procedure, shortened: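 Extracted receptor protein, cell-free; compound incubated 2 h then fluorescence polarization read. Baseline: DMSO. Actives from 25 uM duplicate screen re-run across concentrations.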
# [3] = biological target: human Norepinephrine Transporter (NET), SLC6A2 (gene 6530) (UniProt P23975); experiment: NVS_TR_hNET: NovaScreen (NVS) Transporter Assay for human Norepinephrine Transporter (NET) (AID 2283377);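 also: cell-free membrane protein extracted from CHO cells expressing human NET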
# human Norepinephrine Transporter (NET), SLC6A2 (gene 6530), sequence (P23975 whole entry, looked up): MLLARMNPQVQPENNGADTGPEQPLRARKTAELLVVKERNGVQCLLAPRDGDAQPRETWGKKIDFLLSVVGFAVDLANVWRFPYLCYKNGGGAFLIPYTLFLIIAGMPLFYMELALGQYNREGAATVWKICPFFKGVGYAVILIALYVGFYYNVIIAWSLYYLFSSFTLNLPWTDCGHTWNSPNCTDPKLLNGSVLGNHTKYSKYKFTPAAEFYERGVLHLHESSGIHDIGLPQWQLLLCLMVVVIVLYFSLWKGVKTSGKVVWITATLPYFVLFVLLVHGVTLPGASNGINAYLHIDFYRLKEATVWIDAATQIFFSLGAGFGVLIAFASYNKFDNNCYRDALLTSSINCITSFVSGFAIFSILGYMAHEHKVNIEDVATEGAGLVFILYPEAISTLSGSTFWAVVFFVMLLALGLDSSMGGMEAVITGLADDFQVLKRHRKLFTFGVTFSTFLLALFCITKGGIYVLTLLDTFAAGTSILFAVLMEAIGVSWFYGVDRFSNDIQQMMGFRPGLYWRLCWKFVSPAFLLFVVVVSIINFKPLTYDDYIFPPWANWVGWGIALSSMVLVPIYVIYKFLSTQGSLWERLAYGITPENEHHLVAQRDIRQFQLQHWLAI
# Procedure, shortened: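 Single-concentration duplicate screen at 25 uM, then concentration-response for actives; displacement of specific radioligand from human NET in CHO membrane extracts, filter-based scintillation detection at 1 h relative to DMSO.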
# [4] = biological target: Estrogen receptor (Homo sapiens) (UniProt P03372); experiment: OT_ERa_GFPERaERE_0480: Odyssey Thera (OT) 8-hour HeLa Transcription Induction Assay for Estrogen Receptor (AID 2283381; active = hit-call score of the fitted dose curve at least 0.9, where 1 is the maximum; inactive = score below 0.9)
# Estrogen receptor (Homo sapiens), sequence (P03372 whole entry, looked up): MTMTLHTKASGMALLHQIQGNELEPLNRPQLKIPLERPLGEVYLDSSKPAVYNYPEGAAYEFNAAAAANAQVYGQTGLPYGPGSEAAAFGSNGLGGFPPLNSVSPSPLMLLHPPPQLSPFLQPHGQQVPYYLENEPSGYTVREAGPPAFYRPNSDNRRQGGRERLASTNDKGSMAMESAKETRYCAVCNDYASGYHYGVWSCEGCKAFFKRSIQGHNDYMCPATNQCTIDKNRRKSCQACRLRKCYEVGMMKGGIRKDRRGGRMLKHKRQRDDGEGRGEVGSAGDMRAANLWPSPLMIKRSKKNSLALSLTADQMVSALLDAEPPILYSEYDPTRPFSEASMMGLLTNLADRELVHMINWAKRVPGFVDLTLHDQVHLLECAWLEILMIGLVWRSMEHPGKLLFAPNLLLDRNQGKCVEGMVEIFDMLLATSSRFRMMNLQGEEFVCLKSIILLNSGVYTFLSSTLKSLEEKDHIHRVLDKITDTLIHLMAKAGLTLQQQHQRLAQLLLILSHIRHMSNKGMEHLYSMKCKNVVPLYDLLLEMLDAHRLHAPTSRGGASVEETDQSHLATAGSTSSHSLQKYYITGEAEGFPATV
# Procedure, shortened: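 GFP-ERE reporter, HeLa, 8 h exposure. Readout: fluorescence microscopy, high-content image analysis. Fit direction positive vs DMSO negative control.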
# [5] = biological target: Estrogen receptor (Homo sapiens) (UniProt P03372); experiment: OT_ERa_GFPERaERE_0120: Odyssey Thera (OT) 2-hour HeLa Transcription Induction Assay for Estrogen Receptor (AID 2283382)
# Procedure, shortened: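 Fluorescence microscopy read-out: inducible fluorescent protein reporter in HeLa cells, imaged 2 h post-dose. Signal increase over DMSO negative control fitted as single primary endpoint via high content image analysis.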
# [6] = biological target: Retinoic acid receptor RXR-alpha (Homo sapiens) (UniProt P19793); experiment: OT_NURR1_NURR1RXRa_0480: Odyssey Thera (OT) 8-hour HEK293T Protein Complementation Assay for Nurr1/retinoid X receptor (RXR) (AID 2283385)
# Retinoic acid receptor RXR-alpha (Homo sapiens), sequence (P19793 whole entry, looked up, the tested form may be a part): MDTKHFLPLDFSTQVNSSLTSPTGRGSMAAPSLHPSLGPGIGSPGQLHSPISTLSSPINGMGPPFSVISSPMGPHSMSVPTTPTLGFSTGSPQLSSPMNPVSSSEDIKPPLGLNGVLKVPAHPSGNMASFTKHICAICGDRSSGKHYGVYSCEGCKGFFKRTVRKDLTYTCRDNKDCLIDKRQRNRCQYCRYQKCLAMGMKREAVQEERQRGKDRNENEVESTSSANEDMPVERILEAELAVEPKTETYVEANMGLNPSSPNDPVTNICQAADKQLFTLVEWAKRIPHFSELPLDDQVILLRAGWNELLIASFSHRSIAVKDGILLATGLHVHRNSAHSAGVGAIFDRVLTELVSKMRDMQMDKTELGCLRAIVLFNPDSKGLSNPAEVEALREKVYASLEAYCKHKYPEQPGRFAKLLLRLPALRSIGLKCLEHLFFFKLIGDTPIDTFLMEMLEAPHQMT
# Procedure, shortened: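 Read-out: fluorescence from protein-fragment complementation between Nurr1 and RXRα in human HEK293T cells, 8 h after dosing. DMSO served as negative control; increased signal counted as activity.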
# [7] = biological target: Retinoic acid receptor RXR-alpha (Homo sapiens) (UniProt P19793); experiment: OT_NURR1_NURR1RXRa_1440: Odyssey Thera (OT) 24-hour HEK293T Protein Complementation Assay for Nurr1/retinoid X receptor (RXR) (AID 2283386)
# Procedure, shortened: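 Fluorescence PCA read-out; HEK293T; 24 h post-dose; bait/prey fused to reporter fragments; gain-of-signal fit vs DMSO negative control.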
# [8] = biological target: Bile acid receptor (Homo sapiens) (UniProt Q96RI1); experiment: OT_FXR_FXRSRC1_1440: Odyssey Thera (OT) 24-hour HEK293T Protein-Complementation Assay for Farnesoid X receptor/SRC-1 Co-activator (AID 2283384)
# Bile acid receptor (Homo sapiens), sequence (Q96RI1 whole entry, looked up, the tested form may be a part): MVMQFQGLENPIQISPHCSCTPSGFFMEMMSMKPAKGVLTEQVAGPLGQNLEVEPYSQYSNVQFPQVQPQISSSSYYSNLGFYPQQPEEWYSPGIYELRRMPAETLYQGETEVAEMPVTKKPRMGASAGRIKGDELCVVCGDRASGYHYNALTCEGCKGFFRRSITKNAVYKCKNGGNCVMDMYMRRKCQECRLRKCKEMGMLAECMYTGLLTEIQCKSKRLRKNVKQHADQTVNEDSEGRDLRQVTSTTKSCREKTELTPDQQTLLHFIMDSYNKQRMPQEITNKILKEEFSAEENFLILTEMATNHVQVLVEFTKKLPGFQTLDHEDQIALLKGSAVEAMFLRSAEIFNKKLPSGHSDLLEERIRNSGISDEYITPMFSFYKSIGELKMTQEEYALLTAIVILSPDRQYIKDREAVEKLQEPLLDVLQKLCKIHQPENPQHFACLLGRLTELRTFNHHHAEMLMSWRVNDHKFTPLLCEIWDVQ
# Procedure, shortened: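 Fluorescence readout, 24 h post-dose, HEK293T; FXR and SRC-1 fused to complementary reporter fragments, association reconstitutes signal. Positive-direction fit vs DMSO baseline.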
# [9] = biological target: Agonist Androgen Response Element (ARE), AR (gene 367) (UniProt P10275); experiment: OT_AR_ARELUC_AG_1440: Odyssey Thera (OT) 24-hour CHO-K1 Luciferase Assay for Agonist Androgen Response Element (ARE) (AID 2283379)
# Agonist Androgen Response Element (ARE), AR (gene 367), sequence (P10275 whole entry, looked up): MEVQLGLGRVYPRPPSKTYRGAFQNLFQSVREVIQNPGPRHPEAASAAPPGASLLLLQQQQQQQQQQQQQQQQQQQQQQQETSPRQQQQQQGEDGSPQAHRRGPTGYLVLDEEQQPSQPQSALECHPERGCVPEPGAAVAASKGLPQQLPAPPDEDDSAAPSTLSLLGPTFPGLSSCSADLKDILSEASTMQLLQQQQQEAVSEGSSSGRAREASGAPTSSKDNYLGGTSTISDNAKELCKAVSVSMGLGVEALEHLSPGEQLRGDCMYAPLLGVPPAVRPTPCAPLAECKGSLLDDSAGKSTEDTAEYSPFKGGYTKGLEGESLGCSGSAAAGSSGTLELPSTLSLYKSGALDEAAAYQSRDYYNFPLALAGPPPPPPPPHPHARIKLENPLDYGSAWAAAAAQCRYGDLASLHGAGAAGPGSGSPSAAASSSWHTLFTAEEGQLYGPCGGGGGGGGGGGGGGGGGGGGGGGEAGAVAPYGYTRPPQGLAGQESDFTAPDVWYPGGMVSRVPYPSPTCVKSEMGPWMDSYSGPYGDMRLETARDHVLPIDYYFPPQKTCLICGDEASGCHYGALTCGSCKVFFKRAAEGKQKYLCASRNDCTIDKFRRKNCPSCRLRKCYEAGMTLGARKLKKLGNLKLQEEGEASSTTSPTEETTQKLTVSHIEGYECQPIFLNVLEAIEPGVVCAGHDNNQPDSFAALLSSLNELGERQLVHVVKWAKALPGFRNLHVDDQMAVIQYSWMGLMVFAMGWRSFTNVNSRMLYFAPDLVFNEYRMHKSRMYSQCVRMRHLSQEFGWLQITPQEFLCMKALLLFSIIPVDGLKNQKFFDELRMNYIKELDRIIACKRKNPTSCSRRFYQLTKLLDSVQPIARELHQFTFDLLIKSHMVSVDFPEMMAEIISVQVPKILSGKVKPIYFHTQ
# Procedure, shortened: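 Readout: luciferase bioluminescence from CHO-K1 ARE-luc cells, measured 24 h post-dosing; agonism = increased mean luminescence vs DMSO controls, fitted in positive direction.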
# [10] = biological target: Estrogen receptor beta (Homo sapiens) (UniProt Q92731); experiment: OT_ER_ERbERb_1440: Odyssey Thera (OT) 24-hour HEK293T Protein-Complementation Assay for Estrogen Receptor-beta/-beta Homodimer (AID 2283380);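 also: fluorescence gain from ER beta LBD homodimer complementation read by laser scanning cytometry; scored as signal increase over DMSO baseline for both agonists and antagonists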
# Estrogen receptor beta (Homo sapiens), sequence (Q92731 whole entry, looked up, the tested form may be a part): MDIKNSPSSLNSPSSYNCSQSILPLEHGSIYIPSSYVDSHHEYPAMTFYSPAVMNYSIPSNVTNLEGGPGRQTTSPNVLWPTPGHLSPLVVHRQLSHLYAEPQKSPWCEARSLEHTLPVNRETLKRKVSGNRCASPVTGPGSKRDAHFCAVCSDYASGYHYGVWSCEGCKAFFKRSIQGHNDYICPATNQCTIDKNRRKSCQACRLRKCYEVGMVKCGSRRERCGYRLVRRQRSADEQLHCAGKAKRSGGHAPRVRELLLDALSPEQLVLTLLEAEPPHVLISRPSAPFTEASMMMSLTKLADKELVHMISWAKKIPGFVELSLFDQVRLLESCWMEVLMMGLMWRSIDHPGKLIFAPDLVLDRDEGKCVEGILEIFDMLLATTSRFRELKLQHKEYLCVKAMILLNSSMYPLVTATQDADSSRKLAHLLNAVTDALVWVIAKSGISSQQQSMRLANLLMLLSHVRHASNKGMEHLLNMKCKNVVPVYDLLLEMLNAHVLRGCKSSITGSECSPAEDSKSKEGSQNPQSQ
# Procedure, shortened: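 Fluorescence increase, nuclear for agonists or whole-cell for antagonists, relative to DMSO vehicle, quantified by laser scanning cytometer after fixation and Draq5 staining. Readout from 24 h treatment of HEK293T cells carrying complementation-paired ER beta LBD (aa 310-547).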
# [11] = biological target: rat Serotonin Transporter (SERT), Slc6a4 (gene 25553) (UniProt P31652); experiment: NVS_TR_rSERT: NovaScreen (NVS) Transporter Assay for rat Serotonin Transporter (SERT) (AID 2283375)
# rat Serotonin Transporter (SERT), Slc6a4 (gene 25553), sequence (P31652 whole entry, looked up): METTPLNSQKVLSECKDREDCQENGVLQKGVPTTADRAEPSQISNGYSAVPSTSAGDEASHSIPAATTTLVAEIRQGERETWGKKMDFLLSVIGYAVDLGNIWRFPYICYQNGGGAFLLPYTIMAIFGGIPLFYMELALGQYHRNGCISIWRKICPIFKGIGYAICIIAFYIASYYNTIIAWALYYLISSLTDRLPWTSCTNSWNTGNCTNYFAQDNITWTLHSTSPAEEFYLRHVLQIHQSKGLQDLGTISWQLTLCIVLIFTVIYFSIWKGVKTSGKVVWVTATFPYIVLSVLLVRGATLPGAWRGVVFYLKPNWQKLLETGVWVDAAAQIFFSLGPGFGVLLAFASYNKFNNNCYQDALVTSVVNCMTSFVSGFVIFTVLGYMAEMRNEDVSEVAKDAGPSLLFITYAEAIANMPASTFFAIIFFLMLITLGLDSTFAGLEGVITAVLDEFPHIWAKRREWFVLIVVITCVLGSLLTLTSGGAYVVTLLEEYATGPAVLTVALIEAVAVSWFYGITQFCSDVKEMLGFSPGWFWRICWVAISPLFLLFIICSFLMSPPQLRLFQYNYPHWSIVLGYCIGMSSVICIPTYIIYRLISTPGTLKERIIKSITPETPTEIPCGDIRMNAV
# Procedure, shortened: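 Using rat forebrain membrane SERT, test chemicals compete with a radioligand for 1 hour, and bound counts are taken by filter-based scintillation. Screening starts at 25 uM in duplicate, followed by concentration series for actives.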
compound,measurement,setting,value
O=C(O)c1cccc(Oc2ccccc2)c1,outcome,[1],inactive
same,outcome,[2],inactive
same,outcome,[3],inactive
same,outcome,[4],inactive
same,outcome,[5],inactive
same,outcome,[6],inactive
same,outcome,[7],inactive
CC(C)c1cccc(C(C)C)c1N1C(=O)c2ccc(O)cc2C1=O,AC50,[2],16.1 µM (active)
same,AC50,[8],2.63 µM (active)
same,outcome,[7],inactive
Nc1nc2ncc(CNc3ccc(C(=O)N[C@@H](CCC(=O)O)C(=O)O)cc3)nc2c(=O)[nH]1,outcome,[9],inactive
same,outcome,[10],inactive
same,outcome,[7],inactive
O=c1n(CC2CO2)c(=O)n(CC2CO2)c(=O)n1CC1CO1 (configuration not stated),outcome,[10],inactive
same,outcome,[4],inactive
same,outcome,[5],inactive
same,outcome,[7],inactive
CC[C@H](C)C(=O)O[C@H]1C[C@@H](C)C=C2C=C[C@H](C)[C@H](CC[C@@H]3C[C@@H](O)CC(=O)O3)[C@H]21,outcome,[10],inactive
same,outcome,[4],inactive
same,outcome,[5],inactive
same,AC50,[8],34.8 µM (active)
same,outcome,[6],inactive
same,outcome,[7],inactive
CCOC(=O)CC(CC(=O)OCC)(OC(C)=O)C(=O)OCC,outcome,[10],inactive
same,outcome,[8],inactive
same,outcome,[7],inactive
CC(C)=CCCC(C)=CC=O,outcome,[10],inactive
same,outcome,[4],inactive
same,outcome,[5],inactive
same,outcome,[7],inactive
Cc1ccc(O)cc1,outcome,[9],inactive
same,outcome,[10],inactive
same,outcome,[8],inactive
same,outcome,[7],inactive
CCOCCO,outcome,[10],inactive
same,outcome,[7],inactive
O=C1OC(=O)C2C3C=CC(C3)C12 (configuration not stated),outcome,[10],inactive
same,outcome,[6],inactive
same,outcome,[7],inactive
O=C1CCC(N2C(=O)c3ccccc3C2=O)C(=O)N1 (configuration not stated),outcome,[3],inactive
same,outcome,[10],inactive
same,outcome,[7],inactive
COCCOCCOCCOC,outcome,[11],inactive
same,outcome,[10],inactive
same,outcome,[8],inactive
same,outcome,[7],inactive
CCCCCCCCO,outcome,[10],inactive
same,outcome,[4],inactive
same,outcome,[5],inactive
same,outcome,[7],inactive
CCOCCOCCOCCO,outcome,[10],inactive
same,outcome,[8],inactive
same,outcome,[7],inactive
CC(O)CN(CCN(CC(C)O)CC(C)O)CC(C)O (configuration not stated),outcome,[10],inactive
same,outcome,[8],inactive
same,outcome,[6],inactive
same,outcome,[7],inactive
C[C@](N)(Cc1ccc(O)c(O)c1)C(=O)O,outcome,[6],inactive
same,outcome,[7],inactive
CCNc1ccccc1,outcome,[9],inactive
same,outcome,[10],inactive
same,outcome,[8],inactive
same,outcome,[6],inactive
same,outcome,[7],inactive
C1N2CN3CN1CN(C2)C3,outcome,[9],inactive
same,outcome,[10],inactive
same,outcome,[8],inactive
same,outcome,[7],inactive
C1=CCCC=CCCC=CCC1,outcome,[10],inactive
same,outcome,[8],inactive
same,outcome,[6],inactive
same,outcome,[7],inactive
Cn1c(=O)c2c(ncn2C)n(C)c1=O,outcome,[6],inactive
same,outcome,[7],inactive
O=C(CCCCCCCCc1cccnc1)N1CCC(C=C(c2ccccc2)c2ccccc2)CC1,outcome,[9],inactive
same,AC50,[10],11.9 µM (active)
same,outcome,[6],inactive
same,AC50,[7],12 µM (active)
O=C1CCCCCN1,outcome,[10],inactive
same,outcome,[8],inactive
CCCC(=O)OCC,outcome,[10],inactive
same,outcome,[4],inactive
same,outcome,[5],inactive
same,outcome,[7],inactive
CCCCCCCCCCCCCCCO,outcome,[10],inactive
same,outcome,[6],inactive
same,outcome,[7],inactive
CC[C@H]1OC(=O)[C@H](C)[C@@H](O[C@H]2C[C@@](C)(OC)[C@@H](O)[C@H](C)O2)[C@H](C)[C@@H](O[C@@H]2O[C@H](C)C[C@H](N(C)C)[C@H]2O)[C@](C)(O)C[C@@H](C)C(=O)[C@H](C)[C@@H](O)[C@]1(C)O,outcome,[10],inactive
same,outcome,[7],inactive
Cc1ccc(S(=O)(=O)O)cc1C,outcome,[4],inactive
same,outcome,[5],inactive
same,outcome,[7],inactive
CC(=O)OC[C@H]1O[C@@](COC(C)=O)(O[C@H]2O[C@H](COC(C)=O)[C@@H](OC(C)=O)[C@H](OC(C)=O)[C@H]2OC(C)=O)[C@@H](OC(C)=O)[C@@H]1OC(C)=O,outcome,[10],inactive
same,outcome,[7],inactive
CC(C)CCCCCCOC(=O)c1ccc(C(=O)OCCCCCCC(C)C)c(C(=O)OCCCCCCC(C)C)c1,outcome,[10],inactive
same,outcome,[6],inactive
same,outcome,[7],inactive
CC(C)CCO,outcome,[10],inactive
same,outcome,[4],inactive
same,outcome,[5],inactive
same,outcome,[7],inactive
COC(=O)CC(=O)OC,outcome,[10],inactive
same,outcome,[4],inactive
same,outcome,[5],inactive
same,outcome,[6],inactive
same,outcome,[7],inactive
CC1=CC(=O)CC(C)(C)C1,outcome,[7],inactive
